Screening data (PubChem)
ANO1 activ = activators or potentiators of mouse TMEM16A chloride channel | B-score at 10 µM | Q8BHY3 | 340,000 tested, 0.3% active | HEK293 TMEM16A/YFP-H148Q/I152L, iodide quench fluorescence; active compounds read low;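 active = fluorescence-ratio B-score plate-corrected deviation score at least 3 library SD below zero, with starting fluorescence score within 5 deviations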;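 note: channel opened by trigger with iodide after compound preincubation; score built on the fluorescence ratio of max minus min over baseline; more negative score means more quench and so TMEM16A activation or potentiation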
CHT block = inhibits the human high affinity choline transporter; CHT-expressing cells, membrane potential dye, choline response; active compounds read low; B-score at 10 µM; 310,000 tested, 0.86% active;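 active = B-score over 3 SD under the library average, and starting fluorescence ratio not unusually high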;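 note: choline stimulus applied at its EC90 after an EC20 pre-addition; B-score computed on integrated fluorescence ratio after choline addition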
Target sequence (Q9GZV3 whole entry, looked up): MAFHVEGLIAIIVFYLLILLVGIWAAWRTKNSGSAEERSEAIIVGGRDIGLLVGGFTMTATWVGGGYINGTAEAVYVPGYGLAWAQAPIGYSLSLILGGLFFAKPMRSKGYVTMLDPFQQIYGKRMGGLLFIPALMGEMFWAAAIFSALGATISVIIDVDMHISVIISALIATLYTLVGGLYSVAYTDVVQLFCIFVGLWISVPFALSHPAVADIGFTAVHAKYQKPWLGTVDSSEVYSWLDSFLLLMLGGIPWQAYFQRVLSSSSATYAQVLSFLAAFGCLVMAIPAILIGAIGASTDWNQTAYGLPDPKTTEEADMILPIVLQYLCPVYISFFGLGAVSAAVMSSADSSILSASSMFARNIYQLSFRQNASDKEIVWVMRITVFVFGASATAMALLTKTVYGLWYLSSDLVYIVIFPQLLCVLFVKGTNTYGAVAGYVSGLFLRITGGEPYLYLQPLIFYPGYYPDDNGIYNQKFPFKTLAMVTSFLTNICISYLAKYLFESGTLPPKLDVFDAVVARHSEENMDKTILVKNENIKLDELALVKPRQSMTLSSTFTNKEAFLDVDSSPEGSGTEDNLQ
CHT PAM = human CHT allosteric activation; Q9GZV3; CHT-expressing cells, membrane potential dye, choline EC20; active compounds read high; LV-AA mutant CHT in HEK293 cells; B-score at 10 µM; 310,000 tested, 0.49% active;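 active = initial fluorescence not abnormally high and integrated response B-score, plate-corrected, over 3 SD above library mean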
TMEM16A inh = mouse TMEM16A channel inhibition, primary screen; 310,000 tested, 1.2% active; AID 588511; normalized B-score (activity score, 25-100; higher = stronger inhibition) at 10 µM; HEK293 TMEM16A/YFP iodide influx fluorescence, ionomycin;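 active = ratio plate-corrected score three or more library SD toward inhibition, starting fluorescence score within five deviations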;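 note: score derived from kinetic fluorescence span divided by baseline fluorescence per well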
CHT inh conf = confirmation of human choline transporter CHT inhibitors; shares compounds with CHT block; CHT-expressing cells, choline membrane potential dye; LV-to-AA substituted CHT, HEK293 cells; CHT activity remaining % of control (active compounds read low), % at 10 µM; 2,400 tested, 70% active;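 active = choline transporter activity left, mean of duplicates at 10 µM, below buffer-only control mean minus 3 SD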;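 note: depolarization triggered by choline at its EC90 following an EC20 pre-addition; 0% = hemicholinium-3 full block and 100% = buffer-only control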
HEK293 CHT ctr = CHT inhibitor counter-screen hit in parental HEK293 cells | shares compounds with CHT block | 2,400 tested, 4% active | membrane potential ratio readout (active if shifted either direction beyond buffer ±3SD; no single direction) at 10 µM | membrane potential dye, choline response; active = decrease or increase beyond buffer ±3SD;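 note: parental cells lack the transporter so any hit is non-specific; ratio is peak minus trough fluorescence over baseline after EC90 choline challenge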
The depositor's hits bear a star; i = inactive; . = not tested or not shown. An excerpt weighted towards active compounds, which were near 2.3% of everything screened.

SMILES | ANO1 activ | CHT block | CHT PAM | TMEM16A inh | CHT inh conf | HEK293 CHT ctr
CC(=O)c1cccc(NC(=O)C2CC(=O)N(C3CCCC3)C2)c1 (configuration not stated) | i | . | . | . | . | .
O=c1cc(CN2CCN(c3ccccc3O)CC2)nc2sccn12 | i | -8.78* | i | i | 42.5%* | i
CCN1CCN(c2ccc(S(=O)(=O)N3CCCCC3)cc2NC(=O)c2ccc([N+](=O)[O-])s2)CC1 | i | i | i | i | . | .
CC(Sc1ccccc1)C(=O)N1CCN(S(=O)(=O)c2ccccc2)CC1 (configuration not stated) | i | i | i | i | . | .
O=C(CNC(=O)c1ccc(Cl)cc1Cl)OCC(=O)c1ccc2c(c1)OCCO2 | i | -6.67* | i | i | 66.1%* | i
CC1=NC(C)(C)Cc2cc(C)c(C)cc21 | i | -8.21* | i | i | 41.6%* | i
O=C(c1ccc2c(c1)OCO2)N1CCN(S(=O)(=O)c2ccc(Br)cc2Cl)CC1 | i | . | . | . | . | .
CCOC(=O)c1c(/N=C/c2cc([N+](=O)[O-])ccc2O)sc(C)c1C | i | -5* | i | i | i | i
CCCCOc1ccc(S(N)(=O)=O)cc1 | i | i | i | i | . | .
O=C(COC(=O)CCC(=O)c1ccc(F)cc1)NCc1ccccc1Cl | i | . | . | . | . | .
COc1cc(/C=C/C(=O)OCC(=O)N(C)Cc2ccccc2)ccc1O | i | . | . | . | . | .
CCOc1ncccc1C(=O)NCC1COc2ccccc2O1 (configuration not stated) | i | -5.16* | i | i | 67.1%* | i
COc1ccc(NS(=O)(=O)c2cccc(C(=O)NCC(c3ccco3)N3CCCCC3)c2)cc1 (configuration not stated) | i | -10.7* | i | i | 0.3%* | i
COc1ccc(C(=O)NC(=S)NNC(=O)c2ccc(C)cc2)cc1 | i | -7.2* | i | i | 48.7%* | i
CC[C@@H](C)C(NC(=O)OC(C)(C)C)c1cn([C@@H](CCCCNC(=O)OC(C)(C)C)C(=O)N2CCN(C(=O)OC(C)(C)C)CC2)nn1 (some centres not stated) | i | -10.8* | i | i | i | i
Cc1ccc(-c2noc(CNc3ccccc3)n2)cc1 | i | -5.79* | i | i | 44.4%* | i
Cc1ccc(Sc2ncccc2NC(=O)c2ccccc2Cl)cc1 | i | -4.98* | i | i | i | i
COc1ccc(-c2cc(=O)oc(-c3cccc(C)c3)n2)cc1 | i | -13.7* | i | i | i | i
O=C(N/N=C/C=C/c1ccccc1[N+](=O)[O-])c1cc(-c2cccnc2)nc2ccccc12 | i | -9.2* | i | i | i | i
CCCn1nc([N+](=O)[O-])c(C(C#N)c2nc3ccccc3o2)c(Cl)c1=O (configuration not stated) | i | -12.4* | i | 100* | 16.4%* | i
O=C(NC1CCCC1)c1ccc(COc2ccccc2Br)o1 | i | -5.14* | i | i | i | i
O=C(NC1CCc2ccccc21)c1cc(COc2cncc(Cl)c2)on1 (configuration not stated) | i | i | i | i | . | .
CC1(C(=O)OCC(=O)Nc2ccc(S(=O)(=O)N3CCOCC3)cc2)CC1(Cl)Cl (configuration not stated) | i | . | . | . | . | .
c1ccc(CN2CCC(Nc3nc(-c4ccccc4)nc4ccccc34)CC2)cc1 | i | -6.26* | i | i | i | i
COc1cccc(CN(C)C(=O)c2cc(S(=O)(=O)N3CCCC3)ccc2C)c1OC | i | . | . | . | . | .
SMILES | ANO1 activ | CHT block | CHT PAM | TMEM16A inh | CHT inh conf | HEK293 CHT ctr
O=C(NCC(c1ccco1)N1CCCC1)c1cccc(NS(=O)(=O)c2ccc(Br)cc2)c1 (configuration not stated) | i | i | i | i | . | .
CC1=C(C(=O)NC(C)c2ccccc2)C2(CCC(C)CC2)OC1=O (configuration not stated) | i | i | i | i | . | .
CCOC(=O)C1(Cc2ccc(OC)cc2)CCN(C(=O)c2csc(C)n2)CC1 | i | i | i | i | . | .
CC(C)CN(C(=O)CN(C)CC(=O)Nc1ccc(Cl)c(C(F)(F)F)c1)c1c(N)n(CC(C)C)c(=O)[nH]c1=O | i | . | . | . | . | .
CCCCCCCNC(=O)C1(CC2CC(c3ccc(Cl)cc3)=NO2)CCN(C(=O)c2cc(OCC)c(OCC)c(OCC)c2)CC1 (configuration not stated) | i | i | i | i | . | .
CCCOc1ccc(C(=O)NNC(=S)NC(=O)c2cccs2)cc1 | i | -9.45* | i | 100* | i | i
Cc1cc(C(=O)OCC(=O)Nc2cccc(S(N)(=O)=O)c2)c(C)o1 | i | . | . | . | . | .
Cc1ccccc1NC(=O)c1ccc(CN2CC(=O)N3CCCCC3C2=O)cc1 (configuration not stated) | i | i | i | i | . | .
CCCCC1(C)NC(=O)N(CC(=O)Nc2ccc(Cl)cc2C)C1=O (configuration not stated) | i | . | . | . | . | .
Cc1c(C(=O)Nc2ccc(S(=O)(=O)NCC3CCCO3)cc2)cccc1[N+](=O)[O-] (configuration not stated) | i | -5.17* | i | i | 41.3%* | i
Cc1c(CCOC(=O)c2ccccc2)sc[n+]1Cc1ccccc1 | i | i | i | i | . | .
CC(SCC(=O)O)c1nc2ccccc2[nH]1 (configuration not stated) | i | -5.71* | i | i | i | i
OCC[C@H]1C[C@@H](O)[C@H](O)[C@@]2(Cc3ccccc3CO2)O1 | i | i | i | i | . | .
CCCn1c2ccccc2c2cnn(CC(=O)NCCCN3CCN(c4ccccc4)CC3)c(=O)c21 | i | -9.93* | i | i | 22.9%* | i
CC12CC3CC(C)(C1)CC(C(=O)NC1=NCCS1)(C3)C2 | i | i | i | i | . | .
COC(=O)CN1C(=O)S/C(=C/c2ccc(N3CCCCC3)o2)C1=O | i | -5.14* | i | i | i | i
O=C(Nc1cccc(S(=O)(=O)NC2=NCCC2)c1)c1cc(Cl)ccc1[N+](=O)[O-] | i | -6.78* | i | i | 20.6%* | i
O=[N+]([O-])c1ccc(O)c(CSc2nnnn2-c2ccccc2)c1 | i | -6.12* | i | 100* | 29.9%* | i
CCCCN1C(=O)C(O)(CC(=O)c2ccco2)c2cc(Br)ccc21 (configuration not stated) | i | -5.64* | i | i | i | i
Cc1onc(-c2ccccc2)c1C(=O)Nc1nc2c(s1)CCCC2 | i | i | i | i | . | .
CC(c1nc2ccccc2c(=O)[nH]1)N1CCCN(S(=O)(=O)c2ccc(F)cc2)CC1 (configuration not stated) | i | . | . | . | . | .
CCOC(=O)c1c(C)[nH]c(C)c1C(=O)COC(=O)[C@@H](NC(=O)c1ccco1)C(C)C | i | . | . | . | . | .
CC(C)(C)S(=O)(=O)/C(C#N)=N/Nc1ccc(C#N)cc1 | i | i | i | i | 55.4%* | i
